Results from the supplement of paper PMC12669032.

What was measured:
Experiment in all cases: growth AUC relative to DMSO control (median of replicates) (fraction); higher = more growth (less inhibition), active = hit call of the paper
Settings in all cases: 20 µM; 24 h;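 active = AUC reduced over 20% with Padj below 0.05 in at least 2 of 3 replicates; inactive = otherwise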
Akkermansia muciniphila = test system: Akkermansia muciniphila
Outline: (§1)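 Area under the growth curve was normalised to the plate median of solvent-only wells, except on the industrial chemical plate, where row and column medians were used. Curves came from gut bacterial monocultures grown anaerobically at 37 °C in mGAM with 20 µM compound (1% DMSO), starting at OD600 0.05 and read at OD600 every hour for 24 h. The minimum OD of each curve was set to 0, and values are medians of three biological replicates grown on separate days.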

Bacteroides caccae = test system: Bacteroides caccae
Outline: as §1

Bacteroides clarus = test system: Bacteroides clarus
Outline: as §1

Bacteroides dorei = test system: Bacteroides dorei
Outline: as §1

Bacteroides stercoris = test system: Bacteroides stercoris
Outline: as §1

[1] = test system: Bacteroides thetaiotaomicron
Outline: as §1

Bacteroides uniformis = test system: Bacteroides uniformis
Outline: as §1

[2] = test system: Bifidobacterium longum subsp. longum
Outline: as §1

Clostridium difficile = test system: Clostridium difficile
Outline: as §1

Collinsella aerofaciens = test system: Collinsella aerofaciens
Outline: as §1

Measured: growth AUC

COCC(=O)N(c1c(C)cccc1C)N1CCOC1=O
inactive: Akkermansia muciniphila 0.966 | Bacteroides caccae 0.969 | Bacteroides clarus 0.945 | Bacteroides dorei 1 | Bacteroides stercoris 0.978 | [1] 0.99 | Bacteroides uniformis 1 | [2] 0.963 | Clostridium difficile 0.983 | Collinsella aerofaciens 0.997

COC(=O)C(Cl)Cl
inactive: Akkermansia muciniphila 1 | Bacteroides caccae 0.968 | Bacteroides clarus 0.992 | Bacteroides dorei 1 | Bacteroides stercoris 1.06 | [1] 1.02 | Bacteroides uniformis 0.971 | [2] 0.957 | Clostridium difficile 0.997 | Collinsella aerofaciens 0.991

Nc1nc(N)[nH]c(=O)n1
inactive: Akkermansia muciniphila 1.05 | Bacteroides caccae 1.02 | Bacteroides clarus 0.994 | Bacteroides dorei 1.04 | Bacteroides stercoris 1 | [1] 1.01 | Bacteroides uniformis 1.01 | [2] 1.02 | Clostridium difficile 1 | Collinsella aerofaciens 1.1

COC(=O)c1sccc1S(=O)(=O)NC(=O)Nc1nc(C)nc(OC)n1
inactive: Akkermansia muciniphila 1.13 | Bacteroides caccae 0.932 | Bacteroides clarus 0.994 | Bacteroides dorei 0.875 | Bacteroides stercoris 0.961 | [1] 0.924 | Bacteroides uniformis 1.03 | [2] 1.09 | Clostridium difficile 0.944 | Collinsella aerofaciens 0.898

ClC1=C(Cl)C2(Cl)[C@H]3[C@H]4O[C@H]4[C@H](Cl)[C@H]3C1(Cl)C2(Cl)Cl (single isomer, unassigned; isomer a)
inactive: Akkermansia muciniphila 1.05 | Bacteroides caccae 0.99 | Bacteroides clarus 0.989 | Bacteroides dorei 1 | Bacteroides stercoris 0.778 | [1] 1.02 | Bacteroides uniformis 0.991 | [2] 1.07 | Clostridium difficile 0.998 | Collinsella aerofaciens 0.949

COC(=O)C(C)N(C(=O)Cc1ccccc1)c1c(C)cccc1C (stereo not given)
inactive: Akkermansia muciniphila 0.959 | Bacteroides caccae 0.985 | Bacteroides clarus 0.957 | Bacteroides dorei 0.99 | Bacteroides stercoris 0.954 | [1] 0.956 | Bacteroides uniformis 0.878 | [2] 1.02 | Clostridium difficile 0.977 | Collinsella aerofaciens 1.02

CC(=O)O.NC(N)=NCCCCCCCCNCCCCCCCCN=C(N)N
active: Bacteroides caccae 0.279 | Bacteroides clarus 0.442 | Bacteroides dorei 0.638 | Bacteroides stercoris 0.186 | [1] 0.0333 | Bacteroides uniformis 0.115 | [2] 0.136 | Collinsella aerofaciens 0.618
inactive: Akkermansia muciniphila 0.836 | Clostridium difficile 0.984

Nc1cccc(Cl)c1Cl
inactive: Akkermansia muciniphila 0.928 | Bacteroides caccae 1.04 | Bacteroides clarus 1 | Bacteroides dorei 0.999 | Bacteroides stercoris 1.18 | [1] 0.999 | Bacteroides uniformis 1.02 | [2] 0.921 | Clostridium difficile 0.999 | Collinsella aerofaciens 1.06

COP(=O)(OC)OC=C(Cl)Cl
inactive: Akkermansia muciniphila 1.04 | Bacteroides caccae 1.05 | Bacteroides clarus 1.01 | Bacteroides dorei 0.984 | Bacteroides stercoris 1.17 | [1] 1.03 | Bacteroides uniformis 1.03 | [2] 1.04 | Clostridium difficile 1.05 | Collinsella aerofaciens 1.01

COP(=O)(OC)Oc1ccc(S(C)=O)c(C)c1 (stereo not given)
inactive: Akkermansia muciniphila 0.935 | Bacteroides caccae 0.986 | Bacteroides clarus 0.95 | Bacteroides dorei 1 | Bacteroides stercoris 1.02 | [1] 0.972 | Bacteroides uniformis 0.994 | [2] 1 | Clostridium difficile 1.01 | Collinsella aerofaciens 0.996

CN(C)C(=O)Nc1cccc(C(F)(F)F)c1
inactive: Akkermansia muciniphila 0.966 | Bacteroides caccae 0.97 | Bacteroides clarus 0.983 | Bacteroides dorei 0.991 | Bacteroides stercoris 0.911 | [1] 0.967 | Bacteroides uniformis 1.02 | [2] 0.961 | Clostridium difficile 1.02 | Collinsella aerofaciens 0.997

COC(=O)NS(=O)(=O)c1ccc(N)cc1
inactive: Akkermansia muciniphila 1 | Bacteroides caccae 0.901 | Bacteroides clarus 0.995 | Bacteroides dorei 0.916 | Bacteroides stercoris 0.959 | [1] 0.948 | Bacteroides uniformis 0.867 | [2] 1.03 | Clostridium difficile 0.913 | Collinsella aerofaciens 0.876

CCOCCN(C(=O)CCl)C(=C(C)C)c1ccccc1
inactive: Akkermansia muciniphila 0.903 | Bacteroides caccae 1.01 | Bacteroides clarus 0.998 | Bacteroides dorei 1 | Bacteroides stercoris 0.967 | [1] 0.937 | Bacteroides uniformis 0.944 | [2] 1.04 | Clostridium difficile 0.954 | Collinsella aerofaciens 1.02

C=CCNC(=O)c1c([Si](C)(C)C)sc(C)c1C
inactive: Akkermansia muciniphila 0.751 | Bacteroides caccae 0.964 | Bacteroides clarus 0.973 | Bacteroides dorei 0.978 | Bacteroides stercoris 0.961 | [1] 0.96 | Bacteroides uniformis 0.973 | [2] 0.966 | Clostridium difficile 0.968 | Collinsella aerofaciens 0.981

C[C@@H](Oc1ccc(Oc2ccc(C(F)(F)F)cn2)cc1)C(=O)O
inactive: Akkermansia muciniphila 1.08 | Bacteroides caccae 1.04 | Bacteroides clarus 1.02 | Bacteroides dorei 1.02 | Bacteroides stercoris 1.05 | [1] 1.02 | Bacteroides uniformis 0.995 | [2] 0.985 | Clostridium difficile 1.02 | Collinsella aerofaciens 0.957

CCc1cnc(C2=NC(C)(C(C)C)C(=O)N2)c(C(=O)O)c1 (stereo not given)
inactive: Akkermansia muciniphila 0.891 | Bacteroides caccae 1.01 | Bacteroides clarus 0.971 | Bacteroides dorei 0.951 | Bacteroides stercoris 0.985 | [1] 0.981 | Bacteroides uniformis 1.01 | [2] 0.937 | Clostridium difficile 0.993 | Collinsella aerofaciens 0.983

CC1(C)C(C=C(Cl)Cl)[C@@H]1C(=O)O[C@@H](C#N)c1ccc(F)c(Oc2ccccc2)c1 (stereo not given in full)
inactive: Akkermansia muciniphila 0.998 | Bacteroides caccae 0.986 | Bacteroides clarus 1.01 | Bacteroides dorei 1.01 | Bacteroides stercoris 0.992 | [1] 1 | Bacteroides uniformis 0.976 | [2] 0.983 | Clostridium difficile 0.996 | Collinsella aerofaciens 0.96

CNC(=O)CSP(=S)(OC)OC
inactive: Akkermansia muciniphila 1.19 | Bacteroides caccae 1 | Bacteroides clarus 0.994 | Bacteroides dorei 0.901 | Bacteroides stercoris 0.954 | [1] 1.01 | Bacteroides uniformis 1 | [2] 1.01 | Clostridium difficile 0.978 | Collinsella aerofaciens 0.974

ClCC1C(CCl)C2(Cl)C(Cl)=C(Cl)C1(Cl)C2(Cl)Cl (stereo not given)
inactive: Akkermansia muciniphila 0.995 | Bacteroides caccae 0.971 | Bacteroides clarus 0.999 | Bacteroides dorei 0.972 | Bacteroides stercoris 0.985 | [1] 0.994 | Bacteroides uniformis 1.01 | [2] 1.02 | Clostridium difficile 0.989 | Collinsella aerofaciens 0.962

CCOP(=S)(Oc1cnc(C(C)(C)C)nc1)OC(C)C (stereo not given)
inactive: Akkermansia muciniphila 0.912 | Bacteroides caccae 0.973 | Bacteroides clarus 0.94 | Bacteroides dorei 1.02 | Bacteroides stercoris 0.977 | [1] 1.01 | Bacteroides uniformis 0.974 | [2] 0.97 | Clostridium difficile 1 | Collinsella aerofaciens 1.03

C=CC1(C)OC(=O)N(c2cc(Cl)cc(Cl)c2)C1=O (stereo not given)
inactive: Akkermansia muciniphila 1.02 | Bacteroides caccae 0.985 | Bacteroides clarus 0.958 | Bacteroides dorei 1 | Bacteroides stercoris 0.994 | [1] 0.989 | Bacteroides uniformis 0.99 | [2] 0.917 | Clostridium difficile 1.02 | Collinsella aerofaciens 0.999

COc1cc(OC)nc(Oc2cccc(Oc3nc(OC)cc(OC)n3)c2C(=O)[O-])n1.[Na+]
inactive: Akkermansia muciniphila 0.934 | Bacteroides caccae 0.973 | Bacteroides clarus 0.963 | Bacteroides dorei 1.02 | Bacteroides stercoris 0.99 | [1] 1.01 | Bacteroides uniformis 1 | [2] 0.965 | Clostridium difficile 1.06 | Collinsella aerofaciens 1.02

C#CCOc1ccc(CCNC(=O)C(OCC#C)c2ccc(Cl)cc2)cc1OC (stereo not given)
inactive: Akkermansia muciniphila 1.02 | Bacteroides caccae 0.94 | Bacteroides clarus 0.948 | Bacteroides dorei 0.957 | Bacteroides stercoris 0.898 | [1] 0.951 | Bacteroides uniformis 0.901 | [2] 1.02 | Clostridium difficile 0.981 | Collinsella aerofaciens 1

CC(C)(C)C(O)C(Cc1ccc(Cl)cc1Cl)n1cncn1 (mixture of isomers)
inactive: Akkermansia muciniphila 1.11 | Bacteroides caccae 0.923 | Bacteroides clarus 0.969 | Bacteroides dorei 0.889 | Bacteroides stercoris 0.868 | [1] 0.921 | Bacteroides uniformis 0.932 | [2] 1.04 | Clostridium difficile 1.01 | Collinsella aerofaciens 0.936

Oc1c(Cl)ccc(Cl)c1Cl
inactive: Akkermansia muciniphila 1.04 | Bacteroides caccae 0.927 | Bacteroides clarus 0.968 | Bacteroides dorei 0.954 | Bacteroides stercoris 1.15 | [1] 0.987 | Bacteroides uniformis 0.981 | [2] 1.02 | Clostridium difficile 1 | Collinsella aerofaciens 0.937

CCN(CC)N=O
inactive: Akkermansia muciniphila 1 | Bacteroides caccae 1 | Bacteroides clarus 1 | Bacteroides dorei 1.04 | Bacteroides stercoris 1.04 | [1] 1.01 | Bacteroides uniformis 1 | [2] 1.05 | Clostridium difficile 1.02 | Collinsella aerofaciens 0.991

CNC(=O)Oc1cccc2c1OC(C)(C)C2O (stereo not given)
inactive: Akkermansia muciniphila 1.07 | Bacteroides caccae 1.01 | Bacteroides clarus 1.04 | Bacteroides dorei 1.02 | Bacteroides stercoris 1.06 | [1] 1.01 | Bacteroides uniformis 0.998 | [2] 0.967 | Clostridium difficile 1.03 | Collinsella aerofaciens 1.01

COC(=O)/C(C)=C/OP(=S)(OC)OC
inactive: Akkermansia muciniphila 0.968 | Bacteroides caccae 0.992 | Bacteroides clarus 0.963 | Bacteroides dorei 0.985 | Bacteroides stercoris 1.02 | [1] 0.978 | Bacteroides uniformis 0.96 | [2] 1.02 | Clostridium difficile 0.984 | Collinsella aerofaciens 1.03

CCOC(=O)c1cn2nc(OP(=S)(OCC)OCC)cc2nc1C
inactive: Akkermansia muciniphila 1.14 | Bacteroides caccae 0.973 | Bacteroides clarus 0.945 | Bacteroides dorei 0.904 | Bacteroides stercoris 0.876 | [1] 0.991 | Bacteroides uniformis 0.834 | [2] 1.05 | Clostridium difficile 0.988 | Collinsella aerofaciens 0.967
